According to the supplement of paper PMC8371130:
Counter-ions that a name gives are not always drawn.

Each compound was assayed on HL-1 (assay: relative cell viability (CellTiter-Glo) vs DMSO control (% of DMSO control); higher = more viable cells). Conditions: oxygen condition: hypoxia 48 h (1% O2) + reoxygenation 24 h; 1000 nM.
In short: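 Cell viability was determined from CellTiter-Glo luminescence, expressed relative to vehicle-treated control cells. The cells were HL-1 mouse atrial cardiomyocytes, plated at 1000 cells per well in 384-well plates with compounds at 40, 200, 1000 or 5000 nM in 0.01% DMSO. One day after plating, they underwent 48 h of hypoxia (1% O2) in a hypoxic workstation followed by 24 h of reoxygenation in a normal incubator, or were kept in normoxia for an equal time.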

SMILES | relative cell viability
Cc1onc(-c2ccccc2)c1C(=O)N[C@@H]1C(=O)N2[C@@H]1SC(C)(C)[C@@H]2C(=O)O [Oxacillin sodium monohydrate] | 96.5
O=C(CCCCCCC(=O)Nc1ccccc1)NO [Vorinostat] | 85
CC1CCc2c(N3CCC(O)CC3)c(F)cc3c(=O)c(C(=O)O)cn1c23 (centres undefined) [Nadifloxacin] | 102
CCN(CCCc1ccccc1)CCCc1ccccc1 [Alverine Citrate] | 102
CC(=O)O[C@H]1C[C@@H]2CC[C@@H]3[C@H](CC[C@@]4(C)[C@H]3C[C@H]([N+]3(C)CCCCC3)[C@@H]4OC(C)=O)[C@@]2(C)C[C@@H]1N1CCCCC1 [Vecuronium Bromide] | 114
CNCCC(Oc1ccc(C(F)(F)F)cc1)c1ccccc1 (centres undefined) [Fluoxetine  HCl] | 114
CCCNC(C)C(=O)Nc1ccccc1C (centres undefined) [Prilocaine] | 105
Cc1c(N(C)C)c(=O)n(-c2ccccc2)n1C [Amidopyrine] | 109
CCCCN1CCCCC1C(=O)Nc1c(C)cccc1C (centres undefined) [Bupivacaine hydrochloride] | 102
O=C1c2c(O)ccc(O)c2C(=O)c2c(NCCNCCO)ccc(NCCNCCO)c21 [Mitoxantrone Hydrochloride] | 5.93
CO[C@H]1C[C@@H]2CC[C@@H](C)[C@@](O)(O2)C(=O)C(=O)N2CCCC[C@H]2C(=O)O[C@H]([C@H](C)C[C@@H]2CC[C@@H](OC(=O)C(C)(CO)CO)[C@H](OC)C2)CC(=O)[C@H](C)/C=C(\C)[C@@H](O)[C@@H](OC)C(=O)[C@H](C)C[C@H](C)/C=C/C=C/C=C/1C [Temsirolimus] | 74.2
C[C@@H]1C[C@H]2[C@@H]3C[C@H](F)C4=CC(=O)C=C[C@]4(C)[C@@]3(F)[C@@H](O)C[C@]2(C)[C@@]1(O)C(=O)CO [Flumethasone] | 103
C#C[C@]1(OC(C)=O)CC[C@H]2[C@@H]3CCC4=C[C@@H](OC(C)=O)CC[C@@H]4[C@H]3CC[C@@]21C [Ethynodiol diacetate] | 113
CS(=O)(=O)c1ccc(C2=C(c3ccccc3)C(=O)OC2)cc1 [Rofecoxib] | 103
NS(=O)(=O)c1cc2c(cc1Cl)N=C(CSCc1ccccc1)NS2(=O)=O [Benzthiazide] | 99.3
CC[C@H]1OC(=O)[C@H](C)[C@@H](O[C@H]2C[C@@](C)(OC)[C@@H](O)[C@H](C)O2)[C@H](C)[C@@H](O[C@@H]2O[C@H](C)C[C@H](N(C)C)[C@H]2O)[C@](C)(O)C[C@@H](C)/C(=N\OCOCCOC)[C@H](C)[C@@H](O)[C@]1(C)O [Roxithromycin] | 101
CC1=C(/C=C/C(C)=C/C=C/C(C)=C/C(=O)O)C(C)(C)CCC1 [Tretinoin] | 110
CCOC(=O)OC(C)OC1=C(C(=O)Nc2ccccn2)N(C)S(=O)(=O)c2ccccc21 (centres undefined) [Ampiroxicam] | 104
CC(O)(P(=O)(O)O)P(=O)(O)O [Etidronate] | 99.7
COC(=O)[C@H](c1ccccc1Cl)N1CCc2sccc2C1 [Clopidogrel] | 106

SMILES | relative cell viability
C[C@H](CCC(=O)O)[C@H]1CC[C@H]2[C@@H]3[C@@H](O)C[C@@H]4C[C@H](O)CC[C@]4(C)[C@H]3CC[C@]12C [Ursodiol] | 118
C[C@@H](O[C@H]1OCCN(Cc2nn(P(=O)(O)O)c(=O)[nH]2)[C@H]1c1ccc(F)cc1)c1cc(C(F)(F)F)cc(C(F)(F)F)c1 [Fosaprepitant dimeglumine] | 119
CC(=O)Oc1ccc(C(c2ccc(OC(C)=O)cc2)c2ccccn2)cc1 [Bisacodyl] | 109
Cc1cc(N)c2ccccc2[n+]1CCCCCCCCCC[n+]1c(C)cc(N)c2ccccc21 [Dequalinium chloride] | 101
CC1CNc2c(cccc2S(=O)(=O)N[C@@H](CCCNC(=N)N)C(=O)N2CC[C@@H](C)C[C@@H]2C(=O)O)C1 (some centres undefined) [Argatroban] | 94.6
CCCCNc1cc(C(=O)O)cc(S(N)(=O)=O)c1Oc1ccccc1 [Bumetanide] | 110
CCCCC(=O)O[C@H]1CC[C@H]2[C@@H]3CCc4cc(O)ccc4[C@H]3CC[C@]12C [Estradiol valerate] | 108
C[C@@](Cc1ccc(O)c(O)c1)(NN)C(=O)O [Carbidopa] | 101
O=c1[nH]cc(F)c(=O)[nH]1 [Adrucil] | 52.9
COc1ccccc1N1CCN(CC(O)COc2cccc3ccccc23)CC1 (centres undefined) [Naftopidil] | 104
OC(CCN1CCCC1)(c1ccccc1)C1CCCCC1 (centres undefined) [Procyclidine HCl] | 85.4
COc1ccc2cc1Oc1ccc(cc1)C[C@H]1c3c(cc4c(c3Oc3cc5c(cc3OC)CCN(C)[C@@H]5C2)OCO4)CCN1C [Cepharanthine] | 87
C=C1CC[C@H](O)C/C1=C/C=C1\CCC[C@]2(C)[C@@H]([C@H](C)/C=C/[C@H](C)C(C)C)CC[C@@H]12 [Vitamin D2] | 111
COc1cccc2c1C(=O)c1c(O)c3c(c(O)c1C2=O)C[C@@](O)(C(=O)CO)C[C@@H]3O[C@H]1C[C@H](N)[C@H](O)[C@H](C)O1 [Doxorubicin] | 57.3
CCOC(=O)c1c(C)n(C)c2ccc(O)cc12 [Mecarbinate] | 101
O=C(c1ccc(OCCN2CCCCC2)cc1)c1c(-c2ccc(O)cc2)sc2cc(O)ccc12 [Evista] | 106
CC(=O)O[C@H]1CC[C@@]2(C)C(=CC[C@@H]3[C@@H]2CC[C@]2(C)C(c4cccnc4)=CC[C@@H]32)C1 [Abiraterone Acetate] | 101
CN(Cc1cc(Br)cc(Br)c1N)C1CCCCC1 [Bromhexine HCl] | 99.9
C#CCN[C@@H]1CCc2ccccc21 [Rasagiline mesylate] | 98.2
